Assay outcomes deposited in PubChem BioAssay by The Scripps Research Institute Molecular Screening Center.
Only some compounds are listed: those with a hit (about 3.4% of all), similar ones and a draw of the others.
TEAD-YAP inh: TEAD-YAP interaction inhibition; HEK-TIYL cells, TEAD-Gal4/YAP UAS-luciferase luminescence; inhibition, % at 9.12 µM; hit rate 1.4% among 640,000; in the data active = inhibition above about 32%;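 note: 0% = median of test compound wells and 100% = reference inhibitor wells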
FBW7 act: activators of human E3 ligase FBW7; Q969H0; hit rate 0.13% among 650,000; AlphaScreen FBW7–phospho-cyclin E peptide binding, activator screen; normalized activity (activation), % at 26.1 µM; in the data active = normalized activity above about 1.9%;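 note: purified mutant Fbw7 with reduced substrate affinity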
GPR151 activ: human GPR151 activation. Q8TDV0. PathHunter beta-arrestin GPR151 cells, luminescence. activation, % at 11.2 µM. hit rate 1% among 650,000; in the data active = activation above about 4.9%;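 note: 0% = median of compound wells and 100% = cells with positive control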
MITF inh: blocks human microphthalmia-associated transcription factor; AlphaScreen MITF homodimerization, bead proximity signal; O75030; hit rate 0.91% among 650,000; inhibition, % at 2.6 µM; in the data active = inhibition above about 50%;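 note: 0% = vehicle wells with protein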
GPR151 confirm: human GPR151 activation, confirmation screen | shares compounds with GPR151 activ | GPR151 PathHunter beta-arrestin cells, luminescence, 90 min; % of EA-reagent control over plate median | activation, % at 11.2 µM | 6,700 tested, under 10 active;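 active = mean percent activation across replicates above the confirmation screen cutoff of 4.91%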
GPR119 ag: counter-screen for GPR151 activators: effect on human GPR119; activation, % at 11.2 µM; hit rate 0.3% among 6,700; shares compounds with GPR151 activ; GPR119 PathHunter beta-arrestin cells, luminescence, 90 min; 0 = compound-well median, 100 = enzyme-acceptor control; AID 1508611;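 active = mean percent activation in the counterscreen above 29.09%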;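 note: counterscreen on off-target GPR119 to flag nonselective hits from the GPR151 activator screen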
Target sequence (Q8TDV5 whole entry, looked up): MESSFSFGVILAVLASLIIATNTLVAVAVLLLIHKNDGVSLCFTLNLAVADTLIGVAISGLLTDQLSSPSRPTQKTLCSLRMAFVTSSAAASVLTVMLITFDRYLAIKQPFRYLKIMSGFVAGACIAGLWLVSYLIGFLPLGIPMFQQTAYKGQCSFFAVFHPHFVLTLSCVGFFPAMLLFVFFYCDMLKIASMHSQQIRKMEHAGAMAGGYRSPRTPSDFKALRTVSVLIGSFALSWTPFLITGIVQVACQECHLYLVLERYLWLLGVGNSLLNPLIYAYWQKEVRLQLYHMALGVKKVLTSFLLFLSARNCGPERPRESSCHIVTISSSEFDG
The depositor's hits bear a star; x = no result shown; ! = a repeat was not active.

SMILES	TEAD-YAP inh	FBW7 act	GPR151 activ	MITF inh	GPR151 confirm	GPR119 ag
Cc1ccc(N2C(=O)SC(Nc3ccc(I)cc3)C2=O)cc1 (configuration not stated)	-1.8	-0.1	-1.0	-1.4	x	x
Cc1cccc(CSc2nc(=O)n3ccccc3n2)c1	-9.8	-0.1	5.2*	-6.9	-1.1	-0.3
CC1C2NC(=S)NC1(C)Oc1ccccc12 (configuration not stated)	0.7	0.0	7.4*	8.4	0.1	9.0
O=C1c2cccc3cccc(c23)N1Cc1c(O)ccc2ccccc12	5.8	0.4	5.5*	4.1	0.2	-6.4
O=C(Nc1cccc(N2CCC(NCc3cccc(-n4cccn4)c3)CC2)c1)C1CC1	9.7	0.0	-1.1	-1.8	x	x
N#Cc1ccccc1OCC(=O)N/N=C/c1cc2ccccc2nc1Cl	-5.0	0.1	0.1	20.3	x	x
O=C(c1cccc(C(=O)N2CCN(Cc3ccccc3)CC2)c1)N1CCN(Cc2ccccc2)CC1	15.5	0.2	-0.5	-4.1	x	x
O=C(c1nc2ccc(Cl)cn2c1CNCC1COCCO1)N1CCc2ccccc2C1 (configuration not stated)	-0.9	-0.1	9.8*	8.3	0.1	-20.9
O=C(Nc1ccc2c3c(cccc13)CC2)c1ccc(-c2ccc(Cl)cc2)o1	-6.0	0.1	5.1*	13.9	-0.5	-3.8
CCOc1ccc(C2=C/C(=C\c3cccs3)C(=O)O2)cc1	-18.3	-0.1	0.3	-0.6	x	x
COc1cc(-c2nc3ccccc3o2)cc(OC)c1OC	12.0	-0.1	-0.5	2.5	x	x
Cn1c(N/N=C\c2cccc(O)c2)cc(=O)n(C)c1=O	8.7	0.0	3.4	4.1	x	x
COc1ccc(CCNC(=O)c2cccc(N3CCCC3CO)n2)cc1 (configuration not stated)	46.5*	0.1	8.7*	3.2	-0.1	-6.9
COCCNC(=O)c1cnc(N2CCCC2)nc1	9.6	0.1	-1.0	4.6	x	x
O=C(Nc1ccc(Cl)cc1)Nc1ccccc1I	-14.4	0.0	2.4	6.0	x	x
CCN(C(=O)CN1CCC2(CC1)OCCO2)c1nc2ccc(C)cc2s1	-15.7	-0.2	-0.6	5.2	x	x
CC1=C(C(=O)OCc2ccccc2)C(c2ccncc2)C(C#N)=C(N)O1 (configuration not stated)	-6.4	0.2	0.9	15.1	x	x
Cc1cccc2c1NC(=O)/C2=C\C(=O)c1cccs1	7.4	-0.1	6.6*	-1.3	-0.2	1.1
c1ccc(CNc2nc(Nc3cccnc3)nc3c2ncn3-c2ccsc2)cc1	31.6	-0.1	-0.1	12.1	x	x
CCOC(=O)c1ccc(N=Cc2c(O)n(C)c(=O)n(C)c2=O)cc1	4.0	0.0	-0.1	6.5	x	x
COc1cccc(NC(=O)C(=O)NCc2cccnc2)c1	-49.2	0.1	-0.2	3.3	x	x
CCOc1cccc2c1OC(c1ccccc1Cl)N1N=C(c3ccc(C)o3)CC21 (configuration not stated)	-22.7	0.0	-1.1	-5.0	x	x
CCCCCCCCCCCCCCCC(=O)C(F)(F)F	x	0.0	5.0*!	2.1	-0.7	-9.9
CCOC(=O)C1=C(C)N=c2s/c(=C\c3ccc(-c4ccccc4C(=O)O)o3)c(=O)n2C1c1ccccc1OC (configuration not stated)	9.6	0.0	5.7*	11.5	2.4	5.0
CCOc1ccc(CCNS(=O)(=O)c2c(C)n[nH]c2C)cc1OCC	5.8	0.2	5.6*	5.4	0.5	7.6
SMILES	TEAD-YAP inh	FBW7 act	GPR151 activ	MITF inh	GPR151 confirm	GPR119 ag
CCCn1c(C2CC2)nc2ccccc21	-1.9	0.0	9.9*	-1.2	-0.3	1.7
CCOc1cc(C=O)cc(I)c1OC(=O)c1ccc([N+](=O)[O-])cc1	3.5	-0.1	2.4	12.2	x	x
COc1ccc(-c2nnc(SCC(=O)N3c4ccccc4CC3C)o2)cc1 (configuration not stated)	-9.6	0.0	5.8*	3.8	1.2	13.4
Fc1ccccc1C1CCN(Cc2nnnn2C2CCCC2)CC1	5.5	0.0	-0.5	32.9	x	x
COC(=O)c1ccc(SCC(=O)NCc2ccccc2)c([N+](=O)[O-])c1	5.6	0.0	7.4*	2.5	0.1	-6.4
CCOc1cc(C(=O)Nc2ccccc2N2CCOCC2)cc(OCC)c1OCC	4.7	-0.1	5.8*	-2.4	-0.5	-8.9
O=S(=O)(c1cccc2cnccc12)N1CCCN(S(=O)(=O)c2cccc3cnccc23)CC1	-0.7	-0.1	-0.9	-3.5	x	x
N#Cc1ccccc1NC(=O)c1ccc(S(=O)(=O)N2CCCC2)cc1	-4.6	0.2	1.1	4.5	x	x
COc1cc(/C=N/Nc2nnc(C(C)(C)C)c(=O)[nH]2)cc(OC)c1OC	7.6	0.0	6.1*	3.4	0.7	-3.4
COc1ccc(CCNC(=O)CSc2nc3ccccc3c(=O)n2NC(=O)Cc2ccccc2)cc1OC	-2.2	0.0	0.6	-7.8	x	x
O=C(CN1c2cccc3cccc(c23)S1(=O)=O)Nc1ccc(Br)cc1F	8.2	0.0	7.1*	-8.6	0.6	8.8
CC(C)(C)OC(=O)COC(=O)CNC(=O)c1ccc(Cl)cc1Cl	1.2	0.0	-1.6	-7.5	x	x
Cn1nnnc1SCc1nnc(-c2ccccc2)o1	-25.1	-0.2	0.9	-2.9	x	x
CC(Sc1n[nH]c(N)n1)C(=O)OC1CCCCC1 (configuration not stated)	2.3	0.2	10.0*	16.4	-0.7	-3.2
O=C(Nc1ccc(-n2ncc3ccc(-c4nn[nH]n4)cc32)cc1)c1ccccc1	-6.7	-0.1	-1.5	-14.4	x	x
Cc1cc(C)c2c3c(sc2n1)C(=O)N(c1ccc(F)cc1)CC(=O)N3	2.5	-0.1	5.6*	3.5	0.0	-1.1
COc1cc(OC)nc(Oc2cccnc2/C=N/NC(=O)Nc2ccccc2Cl)n1	3.9	-0.2	0.7	19.7	x	x
c1ccc(CNc2ncnc3sccc23)cc1	1.5	0.3	-0.2	-3.9	x	x
c1nc(NCCc2ccc3c(c2)OCCO3)c2ccsc2n1	39.2*	-0.1	5.6*	-2.4	1.6	0.3
O=C(Cn1nc(-c2ccc3c(c2)OCCO3)ccc1=O)Nc1ccc(Cl)cc1Cl	-7.3	0.1	-0.3	-14.0	x	x
O=S(=O)(Nc1ccccc1F)c1cccc(S(=O)(=O)c2ccccc2)c1	3.3	-0.1	5.3*	10.9	0.3	5.5
O=C(CCC1CCCCC1)Nc1nn[nH]n1	1.2	-0.1	7.7*	0.9	0.7	3.6
CC(=O)N1CCN(Cc2nc3cc(NC(=O)c4ccc(Cl)cc4)ccc3n2C)CC1	-5.3	-0.2	5.4*	-0.2	-0.2	1.3
